HT1080 IDH1KD tx: HT-1080 IDH1 knockdown cell toxicity (counter line) | hit rate 2% among 360,000 | HT-1080 IDH1 knockdown viability, ATP luminescence, 48 h | Potency, µM (doses to about 46.1 µM), inactives show top-dose activity, negative = toxicity, usual class: cytotoxic;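 note: 0% = DMSO wells and -100% = cell-free medium wells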
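% activity derives from luminescence (CellTiter-Glo), normalised to DMSO and no-cell wells. HT-1080-IDH1KD cells, 750/well, had 48 h compound exposure at 37 °C.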
HT1080-NT tox: kills 2HG-producing HT-1080-NT fibrosarcoma cells | AID 686970 | hit rate 1.6% among 360,000 | HT-1080-NT fibrosarcoma viability, CellTiter-Glo ATP luminescence, 48 h | Potency, µM (series often up to 46.1 µM), for inactives: top-dose activity, negative = less viability, hits mostly cytotoxic;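 note: NT is the 2HG producing partner of a matched IDH1 knockdown line; 0% = DMSO-treated cells and -100% = media-only wells without cells; nearly all actives have a fitted effect of over 55% in size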
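A 48-hour cytotoxicity screen used HT-1080-NT cells plated 2 hours before compound delivery. ATP-based CellTiter-Glo luminescence measured viability, normalized to DMSO and no-cell controls.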
ATXN2 expr inh: inhibitors of ATXN2 expression; HEK-293 ATXN2-luciferase reporter, luminescence, 24 h; Potency, µM (doses to about 57 µM), for inactives: at the top dose activity change, negative = inhibition, most hits filed as inhibitors; hit rate 0.72% among 360,000; AID 1745845; note: % is set by controls: 0 for no effect and ±100 for the full control effect; nearly all actives have a fitted effect of over 55% in size
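qHTS (up to 57 uM final) was run with 24 h compound exposure of reporter cells at 37 °C. Each well was multiplexed: SteadyGlo luminescence measured ATXN2-luciferase expression after a fluorogenic Gly-Phe-AFC viability readout (25 uM final).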
KB-3-1 tox: KB-3-1 parental cell cytotoxicity; AID 1347075; hit rate 1.4% among 400,000; Potency, µM (highest dose often 46.1 µM), hits mostly cytotoxic; KB-3-1 viability, CellTiter-Glo ATP luminescence, 72 h; note: % is set by controls: 0 for no effect and ±100 for the full control effect; nearly all actives have a fitted effect of over 60% in size
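Cytotoxicity measured as CellTiter-Glo luminescence after 72 h at 37 C. Compound titrations were pinned onto drug-naive KB-3-1 parental adenocarcinoma cells grown in DMEM with 10% FBS, and normalized data fitted to concentration-response curves.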
ATXN viability: cell viability loss in ATXN counter-screen | S2 cells (HEK-293 line with an ATXN2-luciferase reporter) viability, CellTiter-Fluor protease fluorescence, 24 h | Potency, µM (highest dose often 56.7 µM), actives largely listed as cytotoxic | hit rate 0.49% among 400,000 | AID 651635; note: nearly all actives have a fitted effect of over 40% in size
KB-V1 MDR tox: kills drug-selected multidrug resistant KB-V1 cells. KB-V1 MDR cells viability, CellTiter-Glo, 72 h. Potency, µM (doses to about 46.1 µM), actives largely listed as cytotoxic. hit rate 3.4% among 400,000; note: % is set by controls: 0 for no effect and ±100 for the full control effect; nearly all actives have a fitted effect of over 60% in size
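Compound-treated KB-V1 multidrug-resistant cells, 72 h, 37 degrees C; viability by CellTiter-Glo. Fitted qHTS curves give the values.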
Numbers without * were called inactive; [ ] = dose if it differs, or a comment. An excerpt weighted towards active compounds, which were near 6.2% of everything screened. Calls come from the whole dose curve; as a rule, active = well fitted curve in the direction sought with a large enough effect; inconclusive = small, poorly fitted or top-dose-only effect, or another doubt; inactive = no such curve, though single readings can be large; an effect the other way counts as inactive or inconclusive. Potency is the fitted concentration of half-maximal effect.

COc1ccc(OCc2cccc(C(=O)O)c2)cc1 was read as HT1080 IDH1KD tx inconclusive, HT1080-NT tox inconclusive, ATXN2 expr inh 0.32µM*, KB-3-1 tox inconclusive, ATXN viability inactive and KB-V1 MDR tox 18µM*.
`Cc1ccn2c(=O)c(C(=O)Nc3ccc(F)c(C(F)(F)F)c3)cnc2c1` gave ATXN2 expr inh 2%, KB-3-1 tox inactive, ATXN viability inactive and KB-V1 MDR tox inactive.
For COc1ccc(-c2cc(CNc3nc(NC(C)C)nc4cc(-c5ccccc5)sc34)on2)cc1 the results were HT1080 IDH1KD tx 12µM*, HT1080-NT tox 10µM*, ATXN2 expr inh inconclusive, KB-3-1 tox inconclusive, ATXN viability inconclusive and KB-V1 MDR tox 21µM*.
O=C(Nc1ccccc1N1CCCCC1)c1ccc([N+](=O)[O-])o1 was read as HT1080 IDH1KD tx 2%, HT1080-NT tox 0%, ATXN2 expr inh -27%, KB-3-1 tox inconclusive, ATXN viability inconclusive and KB-V1 MDR tox inconclusive.
`CC1CCCCN1C(=O)c1cc(-c2ccc(Cl)c(Cl)c2)on1` (configuration not stated) gave HT1080 IDH1KD tx 18%, HT1080-NT tox 22%, ATXN2 expr inh 69%, KB-3-1 tox inactive, ATXN viability inactive and KB-V1 MDR tox 18µM*.
For Cc1cc(C)c2nc(C(F)(F)F)nc(N3CCN(C(=O)c4ccco4)CC3)c2c1 the results were HT1080 IDH1KD tx 0%, HT1080-NT tox -10%, ATXN2 expr inh -22%, KB-3-1 tox inactive, ATXN viability inactive and KB-V1 MDR tox 12µM*.
Screening Cc1ccc(Cc2cnc(NC(=O)c3ccco3)s2)cc1 returned HT1080 IDH1KD tx -5%, HT1080-NT tox -15%, ATXN2 expr inh 11%, KB-3-1 tox inactive, ATXN viability inactive and KB-V1 MDR tox 18µM*.
Screening O=C(/C=C/c1c(F)c(F)c(F)c(F)c1F)Nc1cccc([S+](=O)([O-])Nc2ccccc2F)c1 returned KB-3-1 tox inactive and KB-V1 MDR tox inactive.
CN(Cc1ccccn1)Cc1nc(Cc2ccccc2Cl)no1 was read as HT1080 IDH1KD tx 8%, HT1080-NT tox 3%, KB-3-1 tox inactive, ATXN viability inconclusive and KB-V1 MDR tox inactive.
Screening Nc1[nH]c(=S)[nH]c(=O)c1N returned KB-3-1 tox inactive and KB-V1 MDR tox inactive.
Nc1c(C(=O)Nc2ccc(C(=O)O)cc2)sc2nc3c(cc12)CCCC3 was read as ATXN2 expr inh 82%, KB-3-1 tox inactive, ATXN viability inactive and KB-V1 MDR tox inactive.
For O=C(NCCc1ccccc1)C(=O)NCC(c1ccco1)S(=O)(=O)c1cccs1 (configuration not stated) the results were KB-3-1 tox inactive and KB-V1 MDR tox inactive.
For O=C(Cn1cnc([N+](=O)[O-])n1)N/N=C/c1ccc(O)cc1O the results were HT1080 IDH1KD tx 18µM*, HT1080-NT tox inconclusive, ATXN2 expr inh -34%, KB-3-1 tox inactive, ATXN viability inactive and KB-V1 MDR tox inactive.
Screening COc1ccc(NC(=O)c2ccc(Br)c(S(=O)(=O)N3CCOCC3)c2)cc1 returned HT1080 IDH1KD tx -13%, HT1080-NT tox -19%, ATXN2 expr inh -10%, KB-3-1 tox inconclusive, ATXN viability inactive and KB-V1 MDR tox 21µM*.
For Cn1cc([N+](=O)[O-])c(C(=O)Nc2nccs2)n1 the results were HT1080 IDH1KD tx inconclusive, HT1080-NT tox inconclusive, KB-3-1 tox inactive, ATXN viability inconclusive and KB-V1 MDR tox inactive.
CCSc1nsc(NC(=O)Nc2cccc(OC)c2)n1 was read as HT1080 IDH1KD tx inconclusive, HT1080-NT tox inconclusive, ATXN2 expr inh -27%, KB-3-1 tox inconclusive, ATXN viability inactive and KB-V1 MDR tox inconclusive.
`C(=N\n1cnnc1)/c1ccc2c(c1)OCO2` gave HT1080 IDH1KD tx 10%, HT1080-NT tox inconclusive, ATXN2 expr inh 4%, KB-3-1 tox inactive, ATXN viability inactive and KB-V1 MDR tox inactive.
